The sample as a whole holds a higher share of hits than the screen did.
FECH inh – blocks human mitochondrial ferrochelatase activity | P22830 | purified FECH, Ni-mesoporphyrin absorbance 550 nm | calls only at 10 µM (by protocol) | 3.3% of 20,000 active;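 active = enzyme reaction rate more than 3 SD below the solvent-only control wells on the same plate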;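 also: lower slope than DMSO wells means FECH inhibition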
Target sequence (P22830 whole entry, looked up): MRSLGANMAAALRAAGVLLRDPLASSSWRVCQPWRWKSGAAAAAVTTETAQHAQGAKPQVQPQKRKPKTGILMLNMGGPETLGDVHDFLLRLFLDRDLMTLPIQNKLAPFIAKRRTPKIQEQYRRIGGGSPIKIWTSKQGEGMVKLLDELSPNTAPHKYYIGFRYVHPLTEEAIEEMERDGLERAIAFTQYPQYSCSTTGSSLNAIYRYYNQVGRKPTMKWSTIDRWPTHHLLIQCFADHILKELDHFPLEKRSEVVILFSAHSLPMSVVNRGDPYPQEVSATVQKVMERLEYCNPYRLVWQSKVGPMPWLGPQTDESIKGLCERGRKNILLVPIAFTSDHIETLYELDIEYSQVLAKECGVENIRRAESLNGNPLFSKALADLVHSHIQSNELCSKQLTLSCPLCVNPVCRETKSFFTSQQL
Calls only; - = inactive; + = active, no number.

SMILES	FECH inh
CCc1ccc2c(c1)-c1ccccc1S(=O)(=O)N2CC(=O)Nc1cc(C)ccc1C	+
COc1ccc(Nc2c(-c3ccc4c(c3)CCCC4)c(=O)c2=O)c(OC)c1	+
O=C(Nc1nc2n(n1)C(c1c(F)cccc1Cl)C=C(c1ccccc1)N2)c1ccco1 (centres undefined)	-
CCc1cccc(NC(=O)CN2CCN(Cc3ccccc3C)S2(=O)=O)c1	-
CCN(C(=O)c1cccc(NC(=O)C(=O)c2ccco2)c1)c1ccccc1	-
Cc1ccc(Cn2c(CNC(=O)c3ccncc3)nc3cccnc32)cc1	-
Nc1ccc(-c2cc(NCCO)nc3[nH]ccc23)cn1	-
COc1ccc(CNc2nc3nc(CN4CCOCC4)cc(=O)n3[nH]2)cc1	+
O=C1Nc2ccccc2C12CCCN(c1nc(-c3ccccc3)no1)C2 (centres undefined)	-
CCc1ccc(NC(=O)CN2CCN(Cc3ccccc3F)S2(=O)=O)cc1	-
COc1cc(NC(=O)C2CCCN2C(=O)c2ccc(-c3noc(C)n3)cc2)cc(OC)c1 (centres undefined)	-
Cc1ncc(C(=O)NCc2nc3c(s2)CCCC3)c(C)n1	-
CN(Cc1ccc(C(=O)Nc2ccc3c(c2)ncn3C)cc1)Cc1cnccn1	-
CC1CCN(C(=O)c2[nH]cnc2C(=O)NCc2ccccc2)CC1	-
O=C(CN1CCN(Cc2ccc(F)cc2)S1(=O)=O)Nc1ccc(F)cc1	-
COc1ccc(-c2cc3n(n2)CCC(=O)N3Cc2ccc(C(=O)N3CCOCC3)cc2)cc1	-
CSc1nc(-c2ccc(C)cc2)c(C#N)c(N2CCN(c3cccc(C)c3)CC2)n1	-
CC(C)CC(=O)Nc1nc2n(n1)C(c1ccccc1Cl)C=C(c1ccccc1)N2 (centres undefined)	-
CN1CC(=O)N(CC(=O)Nc2ccc(F)c(F)c2)c2ccccc2C1=O	-
CCOc1ccccc1C(=O)Nc1ccccc1SCc1cc(=O)n2c(ncn2C(C)C)n1	-
CCCn1c(CNS(=O)(=O)c2ccc(Cl)cc2)nc2cccnc21	-
COc1ccc(C2C=C(c3ccccc3)Nc3nc(NC(=O)c4ccccc4)nn32)cc1 (centres undefined)	-
CC(C)Cn1ccnc1-c1ccc(OCC(N)=O)c(Cl)c1	-
CCN1CCN(c2nc(Nc3cccc(F)c3)c3cnn(-c4ccccc4)c3n2)CC1	-
COc1ccc(NC(=O)CN2CCN(Cc3ccccc3Cl)S2(=O)=O)cc1	-
SMILES	FECH inh
Cn1c(=O)c(C(=O)Nc2ccc3c(c2)N2CCN=C2S3)nc2ccccc21	-
CNCC(=O)NCCCc1nc2c(C)c(C)ccc2[nH]1	-
COc1ccc(C)cc1NC(=O)Cn1ccnc1-c1nccn1C	-
CCc1cc(Sc2ccc(NC(=O)Nc3cccc(F)c3)cc2)n2ncnc2n1	-
O=C(O)c1[nH]ncc1CN1CCC(c2[nH]ncc2-c2cccc(F)c2)CC1	-
COc1ccccc1CNc1nc2nc(CNc3cccc(C(F)(F)F)c3)cc(=O)n2[nH]1	-
COc1ccc(NC(=O)CN2CCCN(Cc3ccc(Cl)cc3)S2(=O)=O)cc1Cl	+
COc1ccccc1C(=O)Nc1cc(Cl)ccc1OCc1cc(=O)n2oc(C)cc2n1	-
CNC(=O)c1ccc(Cn2c(=O)c3cc(OC)c(OC)cc3n(CC(=O)N3CCC(C)CC3)c2=O)cc1	+
Cc1ccsc1CCNC(=O)C1CCCN1c1nnc(N2CCCC2=O)s1 (centres undefined)	-
Cc1ccc(C)c(CN2CC(=O)N(Cc3cccc(C(F)(F)F)c3)c3ccccc3S2(=O)=O)c1	-
COc1ccc(NC(=O)CN2C(=O)C3CCCCN3c3ccc(C(=O)N(C)C)cc32)cc1OC (centres undefined)	-
COc1ccc(S(=O)(=O)NCc2nc3cccnc3n2Cc2ccccc2)cc1	-
OCCN1CCN(c2nc(Nc3ccc(Cl)cc3)c3cnn(-c4ccccc4)c3n2)CC1	+
COc1cccc(N2C(=O)N(Cc3ccc(C(C)(C)C)cc3)c3ccccc3S2(=O)=O)c1	-
Cc1cccc(NCc2nc3nc4c(c(=O)n3[nH]2)CCC4)c1C	+
COc1ccccc1CN(C(=O)CSc1nnc(C)s1)C1CCCC1	-
COc1ccc(C(=O)Nc2ccccc2SCc2cc(=O)n3c(ncn3C(C)C)n2)cc1	-
Cc1cccc(-n2c(CN3CCN(S(=O)(=O)c4cc(C)c(C)cc4C)CC3)nc3cccnc32)c1	-
COc1ccc2n[nH]c(CN3CCN(S(=O)(=O)c4ccccc4)CC3)c2c1	-
Cc1ccc(NC(=O)CN2C(=O)c3cccnc3Sc3ccccc32)cc1F	+
OCCNc1cc(-c2cc(CO)ccn2)c2cc[nH]c2n1	-
COc1ccccc1-n1nc(CC(C)C)nc1C(C)n1ccnc1 (centres undefined)	+
Cc1ccc(NS(=O)(=O)c2ccc(N)c(S(N)(=O)=O)c2)cc1	+
Cc1ccc(N2C(=O)CCS2(=O)=O)cc1S(=O)(=O)N1CCN(c2ccccc2)CC1	-
SMILES	FECH inh
CCc1ccc(CNC(=O)COc2nc(CC)nc3oc(C)c(C)c23)cc1	-
C1=CCC(c2nccn2CCc2ncc[nH]2)CC1 (centres undefined)	-
CCc1c(C)nc2ncnn2c1Sc1ccc(NC(=O)C2CC2)cc1	-
CCOc1ccc(N2C(=O)c3cc4ccsc4n3CC2(C)C(=O)NCCOC)cc1 (centres undefined)	-
CCN(CC)S(=O)(=O)N1CCC(C(=O)Nc2cccc(CCc3nc4ccccc4n3C)c2)CC1	+
CC(C)c1ccc2c(c1)-c1ccccc1S(=O)(=O)N2CC(=O)N1CC(=O)Nc2ccccc21	-
CCc1cc(Sc2ccc(NC(=O)C(C)C)cc2)n2ncnc2n1	-
O=C(Nc1nc2n(n1)C(c1ccccc1)C=C(c1ccccc1)N2)c1ccc(F)cc1 (centres undefined)	-
c1ccc(CN2CCC(CNC3CCOCC3)C2)cc1 (centres undefined)	-
COc1ccc(CNS(=O)(=O)c2cc(N3C(=O)CCS3(=O)=O)ccc2OC)cc1	-
CCOc1c(C)cc(S(=O)(=O)N2CCN(c3nc(C)cc(N(C)C)n3)CC2)cc1C	-
CCN(C(=O)c1coc(COc2ccc(OC)cc2)n1)[C@H]1COC[C@@H]1O	-
